Of roughly 7,900 targets only a part is listed; those with a hit were picked by preference. About 0.6% of all pairs of compound and target were hits. Values without a mark were called inactive.

Assay in all cases: log2 fold change, soluble protein after heating vs DMSO (PISA); higher = thermal stabilisation; K562 cells, 10 uM, 30 min; active = over 0.2 and 3.5 SD of the protein, either way, in both replicates (recomputed)
Compound in experiment [1]: CC1=C(SC2=C1C(=N[C@H](C3=NN=C(N32)C)CC(=O)N)C4=CC=C(C=C4)Cl)C
An outline of the steps:
(§1)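 K562 cells at 2×10^6 cells/mL were given 10 μM compound for 30 min. Aliquots then went through 3 min of heating across 48°C-58°C, were pooled, and were extracted in PBS with 0.5% NP-40 at 4°C, and the supernatant after 21,000xg for 90 min was quantified by TMTpro 16plex LC-MS/MS with channel sums equalised. Thermal stability relative to control samples, from duplicates, is given as log2 fold change.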

Compound in experiment [2]: Cc1sc2c(c1C)C(c1ccc(Cl)cc1)=N[C@@H](CC(=O)OC(C)(C)C)c1nnc(C)n1-2
An outline of the steps:
as §1

Compound in experiment [3]: c1ccc([C@@H]2C[C@H]2NC2CCNCC2)cc1
The gist of the method:
as §1

Compound in experiment [4]: C1=CC=C(C=C1)[C@H](COC2=CC3=C(C=C2)NC(=O)N3)NC(=O)C4=CC=CN(C4=O)CC5=CC(=C(C=C5)F)F
An outline of the steps: as §1

Compound in experiment [5]: CC1=C2C(=CC=C1)N=C(N(C2=O)C3=CC=CC=C3C)CN4C=NC5=C(N=CN=C54)N
An outline of the steps:
as §1

UniProt Q08334, sequence (Q08334 whole entry, looked up): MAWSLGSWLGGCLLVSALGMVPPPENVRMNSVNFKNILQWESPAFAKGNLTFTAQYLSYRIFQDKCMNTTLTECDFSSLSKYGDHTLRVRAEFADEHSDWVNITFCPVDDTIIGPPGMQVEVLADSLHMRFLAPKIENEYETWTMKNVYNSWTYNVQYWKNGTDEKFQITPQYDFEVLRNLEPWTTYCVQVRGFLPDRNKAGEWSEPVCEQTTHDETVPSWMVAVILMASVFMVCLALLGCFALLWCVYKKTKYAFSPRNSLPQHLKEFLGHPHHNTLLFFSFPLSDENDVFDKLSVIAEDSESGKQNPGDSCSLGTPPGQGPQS
UniProt P55082, sequence (P55082 whole entry, looked up): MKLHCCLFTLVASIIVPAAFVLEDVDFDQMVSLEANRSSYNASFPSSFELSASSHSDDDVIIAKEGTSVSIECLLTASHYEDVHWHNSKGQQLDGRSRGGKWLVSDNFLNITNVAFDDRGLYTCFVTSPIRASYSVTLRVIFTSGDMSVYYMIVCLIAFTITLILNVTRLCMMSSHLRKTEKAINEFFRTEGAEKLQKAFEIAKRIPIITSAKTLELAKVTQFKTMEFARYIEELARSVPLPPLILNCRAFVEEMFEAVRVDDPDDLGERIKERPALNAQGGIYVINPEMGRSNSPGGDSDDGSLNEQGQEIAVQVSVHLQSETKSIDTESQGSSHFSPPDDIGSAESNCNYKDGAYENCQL
UniProt O60291, sequence (O60291 whole entry, looked up): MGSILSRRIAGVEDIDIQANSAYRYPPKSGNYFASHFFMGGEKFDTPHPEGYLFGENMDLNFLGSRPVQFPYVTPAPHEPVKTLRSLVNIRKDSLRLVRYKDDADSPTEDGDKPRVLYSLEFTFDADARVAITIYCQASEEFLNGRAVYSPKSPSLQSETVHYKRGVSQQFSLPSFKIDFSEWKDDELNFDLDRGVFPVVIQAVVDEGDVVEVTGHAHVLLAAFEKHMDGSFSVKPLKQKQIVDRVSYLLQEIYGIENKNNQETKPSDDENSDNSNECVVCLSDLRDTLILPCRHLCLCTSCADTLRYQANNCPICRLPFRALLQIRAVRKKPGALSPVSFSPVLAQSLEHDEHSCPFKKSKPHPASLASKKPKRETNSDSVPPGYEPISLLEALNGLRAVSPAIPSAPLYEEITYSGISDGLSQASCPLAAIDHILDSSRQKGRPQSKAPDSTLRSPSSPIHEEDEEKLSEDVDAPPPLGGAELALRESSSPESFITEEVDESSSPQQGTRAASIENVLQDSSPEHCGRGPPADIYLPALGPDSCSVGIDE
UniProt O95279, sequence (O95279 whole entry, looked up): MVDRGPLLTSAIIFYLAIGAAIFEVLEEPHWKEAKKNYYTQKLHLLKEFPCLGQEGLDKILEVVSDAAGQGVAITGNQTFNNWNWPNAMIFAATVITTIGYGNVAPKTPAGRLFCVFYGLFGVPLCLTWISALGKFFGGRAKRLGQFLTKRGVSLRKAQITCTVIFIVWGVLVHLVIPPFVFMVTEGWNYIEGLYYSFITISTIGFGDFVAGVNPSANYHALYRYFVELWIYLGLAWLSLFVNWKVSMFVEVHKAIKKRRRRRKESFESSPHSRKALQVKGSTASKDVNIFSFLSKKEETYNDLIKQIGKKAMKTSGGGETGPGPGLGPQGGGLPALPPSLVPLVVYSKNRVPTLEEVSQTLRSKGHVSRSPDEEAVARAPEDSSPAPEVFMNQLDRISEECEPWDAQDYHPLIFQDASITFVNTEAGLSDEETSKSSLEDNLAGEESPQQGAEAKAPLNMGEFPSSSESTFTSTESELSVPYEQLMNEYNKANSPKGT
UniProt Q9Y5V3, sequence (Q9Y5V3 whole entry, looked up): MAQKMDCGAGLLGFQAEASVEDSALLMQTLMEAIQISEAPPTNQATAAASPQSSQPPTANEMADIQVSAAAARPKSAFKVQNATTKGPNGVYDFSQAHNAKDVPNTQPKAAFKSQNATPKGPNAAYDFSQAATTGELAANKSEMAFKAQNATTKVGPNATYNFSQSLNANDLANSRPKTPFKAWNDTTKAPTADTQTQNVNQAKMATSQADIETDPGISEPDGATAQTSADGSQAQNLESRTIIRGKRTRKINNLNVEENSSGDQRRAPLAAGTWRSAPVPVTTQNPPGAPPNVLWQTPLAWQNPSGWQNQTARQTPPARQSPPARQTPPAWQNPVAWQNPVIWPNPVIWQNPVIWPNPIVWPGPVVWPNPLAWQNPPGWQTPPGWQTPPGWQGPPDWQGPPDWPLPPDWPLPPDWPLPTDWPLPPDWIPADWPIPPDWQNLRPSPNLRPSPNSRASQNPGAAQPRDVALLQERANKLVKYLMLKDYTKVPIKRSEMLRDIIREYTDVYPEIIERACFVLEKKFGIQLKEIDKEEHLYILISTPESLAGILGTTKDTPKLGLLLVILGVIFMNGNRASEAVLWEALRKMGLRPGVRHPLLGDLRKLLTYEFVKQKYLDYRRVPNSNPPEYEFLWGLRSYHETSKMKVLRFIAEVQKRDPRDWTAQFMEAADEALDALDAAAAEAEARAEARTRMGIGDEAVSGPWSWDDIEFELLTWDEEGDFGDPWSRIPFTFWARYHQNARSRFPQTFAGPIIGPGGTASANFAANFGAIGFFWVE
UniProt P08514, sequence (P08514 whole entry, looked up): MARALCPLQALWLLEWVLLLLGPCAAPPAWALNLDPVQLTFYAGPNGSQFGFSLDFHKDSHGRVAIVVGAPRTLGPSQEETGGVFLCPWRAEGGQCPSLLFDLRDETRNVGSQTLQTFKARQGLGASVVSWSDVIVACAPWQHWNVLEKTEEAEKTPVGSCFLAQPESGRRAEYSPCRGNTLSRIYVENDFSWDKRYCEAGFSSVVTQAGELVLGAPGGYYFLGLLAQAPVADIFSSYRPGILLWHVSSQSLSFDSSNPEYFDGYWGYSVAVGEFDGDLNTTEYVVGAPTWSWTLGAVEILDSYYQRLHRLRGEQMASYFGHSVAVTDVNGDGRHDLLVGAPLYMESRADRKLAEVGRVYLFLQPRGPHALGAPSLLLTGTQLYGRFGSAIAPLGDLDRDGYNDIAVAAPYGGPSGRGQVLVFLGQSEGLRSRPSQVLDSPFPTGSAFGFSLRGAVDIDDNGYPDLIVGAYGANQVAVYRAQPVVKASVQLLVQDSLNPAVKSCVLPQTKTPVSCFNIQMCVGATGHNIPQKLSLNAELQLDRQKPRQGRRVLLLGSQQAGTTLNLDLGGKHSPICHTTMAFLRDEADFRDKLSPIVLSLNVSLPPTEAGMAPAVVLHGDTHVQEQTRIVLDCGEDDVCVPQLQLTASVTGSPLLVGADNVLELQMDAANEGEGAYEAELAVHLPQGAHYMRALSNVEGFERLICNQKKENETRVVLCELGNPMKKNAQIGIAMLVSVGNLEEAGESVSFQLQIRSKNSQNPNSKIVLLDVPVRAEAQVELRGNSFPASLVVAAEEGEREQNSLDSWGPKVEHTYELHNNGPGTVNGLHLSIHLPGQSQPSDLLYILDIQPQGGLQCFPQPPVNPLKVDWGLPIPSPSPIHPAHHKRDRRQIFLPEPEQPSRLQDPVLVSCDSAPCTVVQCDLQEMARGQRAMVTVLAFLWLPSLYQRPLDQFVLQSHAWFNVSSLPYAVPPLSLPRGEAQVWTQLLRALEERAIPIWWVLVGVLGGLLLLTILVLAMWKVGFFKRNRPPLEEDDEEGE
UniProt P51884, sequence (P51884 whole entry, looked up): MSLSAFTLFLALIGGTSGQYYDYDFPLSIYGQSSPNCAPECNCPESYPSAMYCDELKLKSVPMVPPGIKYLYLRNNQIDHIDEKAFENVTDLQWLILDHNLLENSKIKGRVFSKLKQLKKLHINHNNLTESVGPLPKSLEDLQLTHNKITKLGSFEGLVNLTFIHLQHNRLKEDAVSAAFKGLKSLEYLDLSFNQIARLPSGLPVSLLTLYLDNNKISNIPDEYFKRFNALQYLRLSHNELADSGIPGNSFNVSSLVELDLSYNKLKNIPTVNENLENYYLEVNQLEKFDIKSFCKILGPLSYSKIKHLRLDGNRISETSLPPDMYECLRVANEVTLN
UniProt Q7L590, sequence (Q7L590 whole entry, looked up): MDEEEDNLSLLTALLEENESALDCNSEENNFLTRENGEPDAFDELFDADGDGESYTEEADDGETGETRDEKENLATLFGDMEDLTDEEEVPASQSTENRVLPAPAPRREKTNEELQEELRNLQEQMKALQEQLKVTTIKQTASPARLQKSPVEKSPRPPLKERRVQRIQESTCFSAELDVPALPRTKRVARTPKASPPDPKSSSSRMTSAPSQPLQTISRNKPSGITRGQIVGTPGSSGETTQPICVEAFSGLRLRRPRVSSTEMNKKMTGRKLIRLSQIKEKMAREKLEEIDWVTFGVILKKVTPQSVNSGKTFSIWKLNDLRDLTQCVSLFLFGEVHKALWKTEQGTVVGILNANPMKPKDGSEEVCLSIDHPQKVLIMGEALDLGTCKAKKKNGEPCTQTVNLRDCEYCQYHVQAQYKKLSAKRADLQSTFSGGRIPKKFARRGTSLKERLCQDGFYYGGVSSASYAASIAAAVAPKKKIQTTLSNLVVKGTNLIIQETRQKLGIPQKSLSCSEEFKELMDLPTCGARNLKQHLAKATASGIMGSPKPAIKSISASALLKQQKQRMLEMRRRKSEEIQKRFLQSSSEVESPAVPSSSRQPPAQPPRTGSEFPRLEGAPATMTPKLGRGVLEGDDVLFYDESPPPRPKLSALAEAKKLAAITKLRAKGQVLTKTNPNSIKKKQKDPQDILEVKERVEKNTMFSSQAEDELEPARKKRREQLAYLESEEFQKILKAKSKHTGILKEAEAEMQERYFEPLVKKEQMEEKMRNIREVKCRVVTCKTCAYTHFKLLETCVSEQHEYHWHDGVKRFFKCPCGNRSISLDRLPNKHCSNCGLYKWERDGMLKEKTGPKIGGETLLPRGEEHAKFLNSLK

IKZF1 (UniProt R9R4D9): the log2 fold change in experiment [1] was 0.08; in experiment [2], 0.039; in experiment [3] it was -0.159.
In the case of IL10RB (UniProt Q08334), the log2 fold change in experiment [4] is -0.081; in experiment [5], -0.149; in experiment [2], 0.029.
Consider ITGA2B (UniProt P08514), for which the log2 fold change in experiment [1] is 0.022; in experiment [5], 0.112; in experiment [2], 0.029; in experiment [3], -0.043.
For the target KIF1B isoform 3 (UniProt O60333), the log2 fold change in experiment [5] was -0.246.
On to MAGED1 isoform 2 (UniProt Q9Y5V3), for which the log2 fold change was 0.031 in experiment [1], 0.148 in experiment [5] and -0.01 in experiment [3].
As to LRRCC1 (UniProt Q9C099), the log2 fold change in experiment [2] is 0.046.
As to MFAP3 (UniProt P55082), the log2 fold change is 0.007 in experiment [4], 0.25 in experiment [5] and -0.155 in experiment [2].
Regarding MCM10 (UniProt Q7L590), the log2 fold change in experiment [4] is -0.04; in experiment [5], 0.204; in experiment [2] it was 0.032.
For MGRN1 isoform 2 (UniProt O60291), the log2 fold change was -0.088 in experiment [4], -0.004 in experiment [1], 0.036 in experiment [2] and 0.086 in experiment [3].
LUM (UniProt P51884): the log2 fold change was -0.05 in experiment [1], 0.087 in experiment [5], 0.144 in experiment [2] and 0.143 in experiment [3].
For LMNA isoform 2 (UniProt P02545), the log2 fold change in experiment [2] was -0.033.
Turning to KCNK5 (UniProt O95279), the log2 fold change in experiment [4] is -0.028; in experiment [1] it was 0.114; in experiment [3], -0.054.

Source of the values: the supplement of paper PMC10849652.
